The full ranking holds about 16,000 sequences; the median of “e-score” is about -0.044, and the highest 2% start at about 0.38. The sample as a whole holds a higher share of the highest values than the screen did.
Target: T1, GST-NbGlk1(82-244) (Nicotiana benthamiana)
T1 chain: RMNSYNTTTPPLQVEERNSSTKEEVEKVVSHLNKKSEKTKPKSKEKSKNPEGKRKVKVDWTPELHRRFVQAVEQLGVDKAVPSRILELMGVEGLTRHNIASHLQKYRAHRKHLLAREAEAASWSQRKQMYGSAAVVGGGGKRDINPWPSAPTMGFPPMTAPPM
Experiment: protein-binding microarray; NbGlk1 is a Golden2-like transcription factor of Nicotiana benthamiana; high values mean tight binding
Settings: protein: recombinant; tags: GST (pTH6838); dsDNA, one strand shown

Sequence | binding signal [E-score]
ACCGAAAT | 0.338 ± 0.0315
ATCCGTTG | 0.233 ± 0.0162
ATATAGAT | 0.352 ± 0.0482
AAGATTGC | 0.443 ± 0.0277
AGATTACC | 0.459 ± 0.0174
CAATCGGA | 0.227 ± 0.013
AATATCCC | 0.339 ± 0.0252
AATCTGCA | 0.414 ± 0.00858
CACAATCG | 0.268 ± 0.00572
ATAGCAAT | 0.321 ± 0.015
ATTTGCCA | 0.358 ± 0.051
ATTCCATG | 0.229 ± 0.0434
ATCTACTA | 0.341 ± 0.0266
AATCGACG | 0.243 ± 0.0212
ACGGAATC | 0.453 ± 0.0108
AATATTAT | 0.211 ± 0.0854
ATAAATCA | 0.239 ± 0.0998
ATAATCCC | 0.212 ± 0.0485
AATAAGAT | 0.3 ± 0.0136
AGATATAG | 0.225 ± 0.0489
ATAGAAAT | 0.249 ± 0.0207
AGCGAAAT | 0.343 ± 0.064

Sequence | binding signal [E-score]
ACGGATTA | 0.312 ± 0.00583
AATCAGGT | 0.32 ± 0.0381
AACTGATT | 0.296 ± 0.0177
ACGAAATA | 0.246 ± 0.0511
ATCCAGTG | 0.221 ± 0.123
ACAATCAG | 0.237 ± 0.0723
ATTTTATA | 0.281 ± 0.0713
AAATCCGC | 0.432 ± 0.0197
AATCTGCG | 0.444 ± 0.00526
ATACGTTA | 0.277 ± 0.00931
AAATCAGA | 0.315 ± 0.029
ATCTGTAA | 0.331 ± 0.0244
ACGCGATA | 0.252 ± 0.00347
CAGATTTC | 0.4864 ± 0.00115
AATCATAT | 0.28 ± 0.0597
ATGATTCC | 0.306 ± 0.0505
AACAATCC | 0.244 ± 0.0442
AACGAAAT | 0.344 ± 0.0502
AGATCGGA | 0.277 ± 0.0345
AATAGGAT | 0.218 ± 0.15
ATTTTGGG | 0.2605 ± 0.000343
ATTCCTAG | 0.202 ± 0.0268

Sequence | binding signal [E-score]
AATCATGA | 0.254 ± 0.0429
ATCTCAAA | 0.337 ± 0.00799
ATCTCCTG | 0.3116 ± 0.00208
AGATTACA | 0.477 ± 0.0126
ATTCCCCA | 0.256 ± 0.075
CAGATTCA | 0.293 ± 0.0151
AATCTAGA | 0.452 ± 0.018
AGGATTGC | 0.45 ± 0.0104
AGATCCCA | 0.219 ± 0.0112
ATCTTATA | 0.342 ± 0.00345
ATTCTTTA | 0.258 ± 0.0767
AATAGATC | 0.247 ± 0.0558
AGAGGAAT | 0.21 ± 0.0368
AATCCGGT | 0.393 ± 0.0261
AGATCCGG | 0.291 ± 0.0113
ACATGTGA | 0.201 ± 0.017
ACACAAAT | 0.204 ± 0.00827
AAAATAAA | 0.218 ± 0.15
ACATATCG | 0.226 ± 0.0607
ACACAATC | 0.39 ± 0.0203
AATCGATG | 0.268 ± 0.0785
ATCTCAAG | 0.256 ± 0.0583

Sequence | binding signal [E-score]
AGAATCAG | 0.39 ± 0.0152
AATCCCAG | 0.342 ± 0.0163
ATTGTGTA | 0.249 ± 0.00712
AAGATCTG | 0.362 ± 0.0161
ATCGCATG | 0.29 ± 0.0714
AAATCCCG | 0.435 ± 0.00616
AATCATAG | 0.246 ± 0.0935
ATTCTCGA | 0.308 ± 0.0153
AATCCGAG | 0.384 ± 0.0199
ATCTTTCC | 0.218 ± 0.0881
ATGATATC | 0.4224 ± 0.000678
ACAAGGAT | 0.227 ± 0.00244
AGTATCGG | 0.202 ± 0.042
AGCGATCC | 0.274 ± 0.0142
ACAGATCC | 0.234 ± 0.05
ATCCGCAG | 0.223 ± 0.00544
ACAAAATA | 0.293 ± 0.102
CAAATCAA | 0.228 ± 0.037
ACAAATCC | 0.337 ± 0.0192
AGTGATAT | 0.298 ± 0.0207

Reference: publication PMC5836133, “The intracellular immune receptor Rx1 regulates the DNA-binding activity of a Golden2-like transcription factor”
